# Assay results as given in PubChem BioAssay (NCI).
# This is part of a sample that, as a whole, favours compounds with a hit. Of some 83,000 tested, about 20% had one in any assay.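 Cells were grown in 96-well plates and exposed to the test compound at a single concentration for 48 hours; results are reported as percent growth, with values below 10 considered active.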 Unmarked numbers belong to inactive results. Activity calls are given as the source filed them.
# System: HL-60(TB) leukemia
# Test: NCI-60 one-dose screen, 48 h (100 = growth as untreated, 0 = no growth, -100 = all killed)
# Conditions: 10 µM unless noted
row,Compound,growth
1,N#Cc1c(NC(=O)c2ccc(C(F)(F)F)cc2)sc2c1CCC(=O)C2,7.73% (active)
2,O=C(COc1ccc(NC(=O)Nc2ccc(Cl)c(Cl)c2)cc1)N=Nc1c(O)[nH]c2ccc([N+](=O)[O-])cc12,92.4%
3,CCCSc1nc(Nc2ccc(S(N)(=O)=O)cc2)c(C#N)c(-c2ccc(Cl)cc2)n1,46.3%
4,O=C(CSc1nnc(-c2c[nH]c3ccccc23)n1-c1ccccc1)Nc1ccc(C(=O)/C=C/c2ccc(Br)cc2)cc1,83.2%
5,COc1ccc(-n2c(SCC(=O)NNS(=O)(=O)c3ccccc3)nc3ccc(Cl)cc3c2=O)cc1,107%
6,Cc1cccc(/C=C/c2ccc(NC(=S)NCCCCN(C)C)cc2)c1,-37.7% (active)
7,COc1cc(-c2nc3cc(Cl)c(Cl)cc3[nH]2)ccc1OCc1nnc(-c2ccc(Br)cc2)o1,-62% (active)
8,COc1cc2c(c(OC)c1OC)C(=O)CC(c1cccc(NC(=O)c3cc([N+](=O)[O-])ccc3Cl)c1)O2 (configuration not stated),34.1%
9,O=S(=O)(Nc1cccc(-n2cnc3cc(-c4ccc(O)cc4)ccc32)c1)C1CC1,-19.9% (active)
10,O=C1Nc2ccccc2/C1=C/C(=O)c1cc2ccccc2oc1=O,102%
11,COc1ccccc1[C@H]1C(C(=O)c2ccc(Cl)cc2)C2(N[C@@H]1c1ccccc1)C(=O)Nc1ccc(Cl)cc12 (some centres not stated),-25.1% (active)
12,COc1ccc(C(=O)/C=C/c2ccc(OCc3ccc(F)cc3)c(OC)c2)cc1OC,-5.63% (active)
13,Clc1ccc(Nc2nnc(-c3c[nH]c4ccccc34)o2)cc1,43.4%
14,CC12CC[C@@H]3[C@]4(C)COC(c5cn[nH]c5-c5ccc(Cl)cc5)O[C@@H]4CC[C@@]3(C)[C@@H]1CC(C1=CCOC1=O)O2 (some centres not stated),3.37% (active)
15,Cc1ccc2nc(COc3ccc(C(=O)NNC(=O)Nc4ccc(Cl)c(C(F)(F)F)c4)cc3)[nH]c2c1,86.1%
16,CCOC(=O)/C(F)=C/C1CC1CCc1ccc(OCC)cc1 (configuration not stated),101%
17,CC1(C)CC(=O)C2=C(C1)N(Cc1ccc(C(=O)O)cc1)C1=C(C(=O)CC(C)(C)C1)C2c1ccc(Cl)cc1,107%
18,CC(=O)Nc1ccc(-n2cnc3ccc(-c4ccc(O)cc4)cc32)cc1,38.2%
19,COc1cccc2nc(Nc3cccc(NC(=O)c4ccc(CN5CCCN(C)CC5)c(C(F)(F)F)c4)c3)ccc12,-54.3% (active)
20,CS(=O)(=O)Nc1ccc(-c2ccc3c(c2)ncn3-c2ccc(NC(=O)Nc3ccc(Br)cc3)cc2)cc1,-42% (active)
21,O=C(COc1ccc(NC(=O)Nc2ccc(Cl)cc2)cc1)N/N=C/c1ccccc1,45.8%
22,Cc1ccc(C(=O)C(c2c[nH]c3ccccc23)c2c[nH]c3ccccc23)cc1,17.2%
23,O=C(Nc1nc2ccccc2s1)Nc1ccccc1Cl,97.4%
24,COc1ccc(N2N=C(c3ccc4c(c3)OCCO4)CC2c2cccc(NC(=O)CCCNS(=O)(=O)c3ccc(F)cc3)c2)cc1 (configuration not stated),80.5%
25,O=C(CSc1nc2ccccc2c(=O)n1-c1ccc(Cl)cc1)Nc1ccc(-c2nc3ccc([N+](=O)[O-])cc3[nH]2)cc1,85.7%
26,O=C(CCN1C(=O)/C(=C/c2ccc(F)cc2)SC1=S)N1CCOCC1,86.4%
27,CCc1ccccc1-c1nc(CN[C@@H]2C[C@@H]3C[C@H]([C@H]2C)C3(C)C)c(C)o1,-35.9% (active)
